Measurements reported in PubChem BioAssay (EPA / NIEHS).
Results filed as inconclusive are left out. Some compounds were tested as several samples or in several runs, with calls that do not always agree. Calls of active or inactive are those of the source. How the source made its calls, unless noted: active means hit-call score of the fitted dose curve at least 0.9, where 1 is the maximum; inactive means score below 0.9.

Key:
[1] = ATG_PBREM_CIS: Attagene CIS-FACTORIAL HepG2 Assay for human Phenobarbital-responsive Enhancer Module (PBREM) (AID 2282955); conditions: HepG2 PBREM cis-reporter, Attagene multiplexed transcription; actives raise or lower the signal
How it was run: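 Endogenous transcription factor activity was read from reporter transcripts in transiently transfected human HepG2 liver cells after 24 h dosing. RT-PCR products were fluorescently labelled, HpaI-cut and sized by capillary electrophoresis; activity fitted bidirectionally against DMSO baseline.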

[2] = molecular target: Paired box protein Pax-6 (Homo sapiens) (UniProt P26367); experiment: ATG_Pax6_CIS: Attagene CIS-FACTORIAL HepG2 Assay for human Paired Box 6 (PAX6) (AID 2282956); conditions: HepG2 CIS-FACTORIAL PAX6 reporter transcription, RNA readout; actives raise or lower the signal
How it was run: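 Values derive from bidirectional curve fitting of reporter mRNA signal relative to DMSO. HepG2 cells bearing transfected cis-regulated MRTUs were exposed for 24 h; transcripts were read by RT-PCR and capillary electrophoresis.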

[3] = ATG_PXRE_CIS: Attagene CIS-FACTORIAL HepG2 Assay for human Pregnane X Receptor Element (PXRE) (AID 2282957); conditions: HepG2 Attagene CIS-FACTORIAL PXRE reporter, mRNA; actives raise or lower the signal
How it was run: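 Using HepG2 transfected with multiple reporter transcription units, endogenous factor-driven transcription was scored as reporter mRNA after 24 h exposure.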

[4] = ATG_PPRE_CIS: Attagene CIS-FACTORIAL HepG2 Assay for human Peroxisome Proliferator-activated Response Element (PPRE) (AID 2282958); conditions: HepG2 PPRE cis-element reporter, Attagene transcription factor profiling; actives raise or lower the signal
How it was run: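 Endogenous PPRE-driven transcription is measured in HepG2 cells carrying transfected multi-reporter constructs. Reporter transcripts are quantified by RT-PCR, HpaI digestion and capillary electrophoresis 24 h after dosing. DMSO baseline, bidirectional fit.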

[5] = ATG_RORE_CIS: Attagene CIS-FACTORIAL HepG2 Assay for human RAR-related Orphan Receptor Element (RORE) (AID 2282959); conditions: HepG2 Attagene cis-factorial RORE reporter, mRNA; actives raise or lower the signal
How it was run: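 RORE reporter transcripts reflecting endogenous factor activity were read after 24 h compound exposure of transfected HepG2 cells, using reverse transcription, PCR, fluorescent labelling and capillary electrophoresis sizing. Gain or loss fitted against DMSO.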

[6] = ATG_Sox_CIS: Attagene CIS-FACTORIAL HepG2 Assay for human SRY-box transcription factor (SOX) (AID 2282960); conditions: HepG2 Attagene cis-factorial SOX reporter, mRNA; actives raise or lower the signal
How it was run: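 Reporter transcripts, measured by RT-PCR and capillary electrophoresis of labelled fragments, report endogenous SOX transcription factor activity. Transiently transfected human HepG2 cells receive chemical for 24 h; changes in either direction are fitted relative to DMSO.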

[7] = molecular target: Transcription factor Sp1 (Homo sapiens) (UniProt P08047); experiment: ATG_Sp1_CIS: Attagene CIS-FACTORIAL HepG2 Assay for human Specificity Protein 1 (Sp1) (AID 2282961); conditions: HepG2 Sp1 cis-reporter transcription, actives raise or lower the signal
How it was run: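 Read-out is reporter transcript level, measured by RT-PCR and fluorescent capillary electrophoresis after 24 h chemical treatment. System: transiently transfected HepG2 cells reporting endogenous transcription factor activity; gain or loss fitted against DMSO baseline.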

[8] = ATG_SREBP_CIS: Attagene CIS-FACTORIAL HepG2 Assay for human Sterol Regulatory Element Binding (SREBP) (AID 2282962); conditions: HepG2 Attagene cis-factorial SREBP reporter, mRNA; actives raise or lower the signal
How it was run: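 Values derive from bidirectional curve fitting with DMSO as baseline. The underlying measurement is reporter mRNA from cis-element-regulated units in transiently transfected HepG2, quantified by RT-PCR and capillary electrophoresis after 24 h exposure.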

[9] = molecular target: Signal transducer and activator of transcription 3 (Homo sapiens) (UniProt P40763); experiment: ATG_STAT3_CIS: Attagene CIS-FACTORIAL HepG2 Assay for human Signal Transducer and Activator of Transcription 3 (STAT3) (AID 2282963); conditions: HepG2, Attagene cis-factorial STAT3 reporter transcription; actives raise or lower the signal
How it was run: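 HepG2, MRTU-transfected, 24 h dosing. RNA → RT → PCR → FAM label → HpaI → CE. Bidirectional fit vs DMSO.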

[10] = ATG_TA_CIS: Attagene CIS-FACTORIAL HepG2 Assay for human TA Basal Promoter (AID 2282964); conditions: HepG2 Attagene CIS-factorial TA basal promoter reporter; actives raise or lower the signal
How it was run: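 Transient MRTU transfection of HepG2 preceded 24 h compound exposure. Reporter mRNA levels were then read by RT-PCR with capillary electrophoresis, and this background-control endpoint was fitted bidirectionally to DMSO.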

[11] = ATG_TCF_b_cat_CIS: Attagene CIS-FACTORIAL HepG2 Assay for human T-Cell-Factor with beta-catenin (TCF/b-cat) (AID 2282965); conditions: HepG2 TCF/beta-catenin cis-reporter transcription, actives raise or lower the signal
How it was run: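 In this cis-format system, transfected HepG2 cells report endogenous transcription factor activity. Readout after 24 h exposure is reporter transcript abundance from RT-PCR and capillary electrophoresis, analysed for gain or loss of signal versus DMSO.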

[12] = ATG_TAL_CIS: Attagene CIS-FACTORIAL HepG2 Assay for human TAL Basal Promoter (AID 2282966); conditions: HepG2 Attagene cis-factorial TAL promoter reporter; actives raise or lower the signal;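 further: background control endpoint measuring basal TAL promoter reporter mRNA not a specific factor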
How it was run: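 After 24 hours of chemical exposure, transfected HepG2 cells yielded RNA that was converted to 6-FAM-labelled, HpaI-digested reporter fragments for capillary electrophoresis. Values derive from bidirectional fitting against DMSO controls.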

[13] = ATG_TGFb_CIS: Attagene CIS-FACTORIAL HepG2 Assay for human Transforming Growth Factor (TGF) (AID 2282967); conditions: HepG2 Attagene CIS TGFb reporter, mRNA transcription; actives raise or lower the signal
How it was run: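 After a 24-hour incubation with compound, transfected HepG2 cells were lysed for RNA; reporter cDNA was amplified, fluorescently end-labeled and separated by CE. DMSO served as baseline for bidirectional fits.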

[14] = ATG_VDRE_CIS: Attagene CIS-FACTORIAL HepG2 Assay for human Vitamin D Receptor Element (VDRE) (AID 2282968); conditions: HepG2 VDRE cis-reporter transcription, actives raise or lower the signal
How it was run: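 Steps: transfect HepG2 with multiple reporter transcription units; dose chemicals 24 h; isolate RNA; RT-PCR; label with 6-FAM primer extension; HpaI digest; capillary electrophoresis. Curves fitted both directions against DMSO.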

[15] = molecular target: Nuclear receptor subfamily 1 group I member 3 (Homo sapiens) (UniProt Q14994); experiment: ATG_CAR_TRANS: Attagene TRANS-FACTORIAL HepG2 Assay for human Constitutive Androstane Receptor (CAR) (AID 2282969; active means hit-call score of the fitted dose curve at least 0.9, where 1 is the maximum;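 further: activators raise reporter mRNA above DMSO so AC50 marks induction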); conditions: HepG2 Attagene TRANS-FACTORIAL CAR reporter
How it was run: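 Steps: transient transfection of HepG2 with multiple GAL4-UAS reporter units; 24 h compound incubation; RNA isolation, RT-PCR, 6-FAM primer extension, HpaI digest; capillary electrophoresis. Gain-of-signal relative to DMSO negative control.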

[16] = molecular target: Estrogen receptor (Homo sapiens) (UniProt P03372); experiment: ATG_ERa_TRANS: Attagene TRANS-FACTORIAL HepG2 Assay for human Estrogen Receptor alpha (ERa) (AID 2282970; active means hit-call score of the fitted dose curve at least 0.9, where 1 is the maximum); conditions: HepG2 Attagene TRANS ERa GAL4 reporter, mRNA
How it was run: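 Liver-derived HepG2 cells expressing chimeric nuclear receptor-Gal4 proteins from transient transfection were exposed for 24 hours. Gain of reporter mRNA signal versus DMSO, read by capillary electrophoresis of FAM-labelled PCR products, was recorded.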

[17] = molecular target: Steroid hormone receptor ERR1 (Homo sapiens) (UniProt P11474); experiment: ATG_ERRa_TRANS: Attagene TRANS-FACTORIAL HepG2 Assay for human Estrogen-Related Receptor alpha (ERRa) (AID 2282971; active means hit-call score of the fitted dose curve at least 0.9, where 1 is the maximum); conditions: HepG2 Attagene TRANS reporter, ERRa transactivation
How it was run: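 Reporter transcript induction was quantified by RT-PCR and capillary electrophoresis of FAM-labelled, HpaI-cut products after 24 h treatment of HepG2 cells carrying transiently transfected GAL4-UAS reporter units and an exogenous ERRa-Gal4 fusion; activity scored as increase over DMSO.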

[18] = molecular target: X-box-binding protein 1 (Homo sapiens) (UniProt P17861); experiment: ATG_Xbp1_CIS: Attagene CIS-FACTORIAL HepG2 Assay for human X-box Binding Protein 1 (XBP1) (AID 2282972); conditions: HepG2 XBP1 cis-element reporter, Attagene multiplex; actives raise or lower the signal
How it was run: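 Human hepatoma HepG2, cis-element reporter system, 24 h treatment; mRNA quantified by RT-PCR/CE fluorescence; fit relative to DMSO.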

[19] = ATG_M_19_TRANS: Attagene TRANS-FACTORIAL HepG2 Assay for M19 Transcription Factor (Internal Marker) (AID 2282974; active means hit-call score of the fitted dose curve at least 0.9, where 1 is the maximum); conditions: HepG2 Attagene TRANS-FACTORIAL M19 internal marker reporter
How it was run: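 Background-control readout: after 24 h chemical exposure of transfected HepG2 carrying GAL4-driven reporter units, RNA was reverse-transcribed, amplified, fluorescently labeled and sized by capillary electrophoresis; gain-of-signal fit against DMSO.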

[20] = ATG_GAL4_TRANS: Attagene TRANS-FACTORIAL HepG2 Assay for GAL4 (Internal Marker) (AID 2282976; active means hit-call score of the fitted dose curve at least 0.9, where 1 is the maximum); conditions: HepG2 Attagene TRANS GAL4 internal marker reporter
How it was run: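 First, HepG2 cells were transfected with reporter units under GAL4-UAS control. Next, they were treated with chemical for 24 h. Finally, RNA was reverse-transcribed, PCR-amplified, FAM-labelled and resolved by capillary electrophoresis, with induction scored against DMSO.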

Measured: AC50

Sequence of Estrogen receptor (Homo sapiens) (P03372 whole entry, looked up, the tested form may be a part): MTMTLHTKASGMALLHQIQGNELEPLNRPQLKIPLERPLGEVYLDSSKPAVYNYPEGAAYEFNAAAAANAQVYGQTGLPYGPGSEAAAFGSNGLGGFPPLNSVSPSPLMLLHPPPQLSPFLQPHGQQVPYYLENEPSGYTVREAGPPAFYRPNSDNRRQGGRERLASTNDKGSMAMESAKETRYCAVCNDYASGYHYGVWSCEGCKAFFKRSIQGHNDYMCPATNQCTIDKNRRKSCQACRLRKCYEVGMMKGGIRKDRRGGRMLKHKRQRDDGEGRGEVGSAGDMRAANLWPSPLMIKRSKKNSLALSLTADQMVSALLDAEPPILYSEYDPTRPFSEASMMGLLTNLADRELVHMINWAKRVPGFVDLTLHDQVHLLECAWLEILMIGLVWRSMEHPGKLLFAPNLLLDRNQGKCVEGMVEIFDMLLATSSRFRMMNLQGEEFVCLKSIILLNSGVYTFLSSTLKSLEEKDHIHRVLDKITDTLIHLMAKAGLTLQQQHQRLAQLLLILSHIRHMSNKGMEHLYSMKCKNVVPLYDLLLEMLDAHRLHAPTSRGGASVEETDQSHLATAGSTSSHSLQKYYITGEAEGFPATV
Sequence of Steroid hormone receptor ERR1 (Homo sapiens) (P11474 whole entry, looked up, the tested form may be a part): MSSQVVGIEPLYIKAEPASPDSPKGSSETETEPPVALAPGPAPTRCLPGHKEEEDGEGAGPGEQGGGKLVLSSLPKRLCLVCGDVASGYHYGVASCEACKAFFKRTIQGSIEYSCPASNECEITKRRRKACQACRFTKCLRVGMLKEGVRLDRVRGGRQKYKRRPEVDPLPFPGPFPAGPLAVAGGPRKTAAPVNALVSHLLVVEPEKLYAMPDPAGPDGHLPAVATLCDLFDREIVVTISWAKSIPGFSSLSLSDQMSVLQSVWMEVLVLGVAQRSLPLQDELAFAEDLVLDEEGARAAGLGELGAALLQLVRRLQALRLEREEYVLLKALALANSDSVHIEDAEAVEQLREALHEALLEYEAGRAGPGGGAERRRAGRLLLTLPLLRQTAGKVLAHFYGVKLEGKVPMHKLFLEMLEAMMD
Sequence of Transcription factor Sp1 (Homo sapiens) (P08047 whole entry, looked up): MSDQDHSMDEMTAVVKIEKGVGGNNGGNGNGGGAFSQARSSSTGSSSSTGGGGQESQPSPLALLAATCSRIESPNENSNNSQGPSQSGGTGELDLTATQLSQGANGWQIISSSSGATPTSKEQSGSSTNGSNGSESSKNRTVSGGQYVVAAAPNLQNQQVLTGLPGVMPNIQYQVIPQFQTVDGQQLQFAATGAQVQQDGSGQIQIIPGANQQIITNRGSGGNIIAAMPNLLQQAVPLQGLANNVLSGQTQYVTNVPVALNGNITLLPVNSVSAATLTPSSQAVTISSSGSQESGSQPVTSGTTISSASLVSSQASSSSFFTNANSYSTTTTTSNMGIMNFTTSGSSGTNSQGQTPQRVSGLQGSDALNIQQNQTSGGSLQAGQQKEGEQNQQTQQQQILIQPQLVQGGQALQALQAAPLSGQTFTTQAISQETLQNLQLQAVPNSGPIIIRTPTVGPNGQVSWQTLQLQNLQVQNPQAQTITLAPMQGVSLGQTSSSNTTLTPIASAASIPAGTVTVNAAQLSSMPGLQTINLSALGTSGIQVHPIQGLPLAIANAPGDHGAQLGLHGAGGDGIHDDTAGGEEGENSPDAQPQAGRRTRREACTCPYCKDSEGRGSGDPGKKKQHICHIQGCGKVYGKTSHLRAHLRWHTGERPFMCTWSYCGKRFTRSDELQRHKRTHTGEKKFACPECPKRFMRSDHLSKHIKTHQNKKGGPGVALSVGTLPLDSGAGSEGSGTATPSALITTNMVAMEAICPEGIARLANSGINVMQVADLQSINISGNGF
Sequence of Nuclear receptor subfamily 1 group I member 3 (Homo sapiens) (Q14994 whole entry, looked up, the tested form may be a part): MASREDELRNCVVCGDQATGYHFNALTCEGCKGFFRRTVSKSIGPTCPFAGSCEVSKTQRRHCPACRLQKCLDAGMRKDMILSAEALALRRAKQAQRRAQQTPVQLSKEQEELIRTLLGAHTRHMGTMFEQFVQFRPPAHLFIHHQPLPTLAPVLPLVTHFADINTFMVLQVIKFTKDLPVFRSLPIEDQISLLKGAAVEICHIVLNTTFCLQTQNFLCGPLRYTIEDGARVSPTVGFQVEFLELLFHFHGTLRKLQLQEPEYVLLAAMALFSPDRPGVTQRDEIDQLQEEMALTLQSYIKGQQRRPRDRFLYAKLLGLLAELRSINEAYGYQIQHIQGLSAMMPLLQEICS
Sequence of Paired box protein Pax-6 (Homo sapiens) (P26367 whole entry, looked up): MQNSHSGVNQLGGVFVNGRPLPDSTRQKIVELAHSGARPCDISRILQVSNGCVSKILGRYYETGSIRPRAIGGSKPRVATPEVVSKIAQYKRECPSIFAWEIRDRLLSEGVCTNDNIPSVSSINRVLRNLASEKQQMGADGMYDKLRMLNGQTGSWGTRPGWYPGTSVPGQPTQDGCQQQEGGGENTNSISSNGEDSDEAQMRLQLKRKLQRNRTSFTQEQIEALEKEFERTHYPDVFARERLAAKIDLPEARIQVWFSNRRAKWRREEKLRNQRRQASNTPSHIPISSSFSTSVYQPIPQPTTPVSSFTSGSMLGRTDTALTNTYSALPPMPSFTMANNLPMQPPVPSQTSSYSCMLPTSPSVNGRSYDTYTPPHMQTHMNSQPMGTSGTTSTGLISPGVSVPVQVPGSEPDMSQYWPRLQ
Sequence of Signal transducer and activator of transcription 3 (Homo sapiens) (P40763 whole entry, looked up): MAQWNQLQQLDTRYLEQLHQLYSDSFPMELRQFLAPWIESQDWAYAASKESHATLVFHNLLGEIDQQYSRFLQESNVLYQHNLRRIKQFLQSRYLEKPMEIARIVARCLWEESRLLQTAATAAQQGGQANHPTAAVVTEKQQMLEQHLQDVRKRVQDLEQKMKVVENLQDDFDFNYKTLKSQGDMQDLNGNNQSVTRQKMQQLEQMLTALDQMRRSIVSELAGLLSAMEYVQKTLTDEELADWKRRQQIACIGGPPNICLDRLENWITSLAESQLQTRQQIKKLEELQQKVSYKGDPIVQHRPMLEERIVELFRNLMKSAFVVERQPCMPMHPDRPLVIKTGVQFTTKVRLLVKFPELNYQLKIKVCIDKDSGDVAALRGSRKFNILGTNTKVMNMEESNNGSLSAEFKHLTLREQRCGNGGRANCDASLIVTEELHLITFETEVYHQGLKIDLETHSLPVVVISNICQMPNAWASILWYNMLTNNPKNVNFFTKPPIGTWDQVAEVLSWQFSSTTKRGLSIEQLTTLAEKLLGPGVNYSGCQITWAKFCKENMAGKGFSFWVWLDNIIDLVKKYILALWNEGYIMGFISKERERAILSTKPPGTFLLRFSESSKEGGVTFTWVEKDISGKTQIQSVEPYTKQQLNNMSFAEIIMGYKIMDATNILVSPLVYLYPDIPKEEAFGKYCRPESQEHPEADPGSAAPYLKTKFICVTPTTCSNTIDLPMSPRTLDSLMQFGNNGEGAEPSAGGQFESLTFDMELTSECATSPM
Sequence of X-box-binding protein 1 (Homo sapiens) (P17861 whole entry, looked up): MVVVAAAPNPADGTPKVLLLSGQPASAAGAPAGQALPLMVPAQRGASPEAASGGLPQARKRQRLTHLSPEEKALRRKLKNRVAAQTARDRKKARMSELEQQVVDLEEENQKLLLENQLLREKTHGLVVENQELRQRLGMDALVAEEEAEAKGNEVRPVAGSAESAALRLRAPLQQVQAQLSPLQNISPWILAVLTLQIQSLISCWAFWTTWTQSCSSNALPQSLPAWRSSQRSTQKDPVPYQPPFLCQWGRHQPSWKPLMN

O[Si](c1ccccc1)(c1ccccc1)c1ccccc1
inactive: [1] | [2] | [4] | [5] | [6] | [7] | [9] | [10] | [11] | [12] | [13] | [14] | [15] | [17] | [18]
active: [3] 0.897 µM | [8] 69.1 µM | [16] 4.11 µM

CC(Cc1ccc(O)c(O)c1)C(C)Cc1ccc(O)c(O)c1 (stereo unspecified)
inactive: [4] | [8] | [9] | [13] | [15] | [19] | [20]
active: [1] 9.19 µM | [2] 22.1 µM | [3] 8.39 µM | [5] 6.13 µM | [6] 33.4 µM | [7] 8.73 µM | [10] 18.4 µM | [11] 18.7 µM | [12] 6.72 µM | [14] 5.93 µM | [16] 9.13 µM | [18] 14.4 µM

Cc1cc(C)cc(O)c1
active: [3] 64.5 µM
inactive: [1] | [2] | [3] | [4] | [5] | [6] | [7] | [8] | [9] | [10] | [11] | [12] | [13] | [14] | [16] | [17] | [18] | [19] | [20]

C=CC/C=C/C/C=C/C/C=C/C
inactive: [1] | [2] | [3] | [4] | [5] | [6] | [8] | [9] | [10] | [11] | [12] | [13] | [14] | [15] | [16] | [17] | [18]

CC(C)c1ccccc1N
inactive: [1] | [2] | [4] | [5] | [6] | [7] | [8] | [9] | [10] | [11] | [12] | [13] | [15] | [16] | [17] | [18] | [19] | [20]
active: [3] 34.9 µM | [14] 35.5 µM

FC(F)(F)C(F)(F)C(F)(F)C(F)(F)C(F)(F)C(F)(F)C(F)(F)C(F)(F)CCS
inactive: [1] | [2] | [3] | [4] | [5] | [6] | [7] | [8] | [9] | [10] | [11] | [12] | [13] | [14] | [15] | [16] | [17] | [18] | [19] | [20]

Cc1ccc(S(=O)(=O)OCC(F)(F)C(F)(F)C(F)(F)C(F)(F)C(F)(F)C(F)F)cc1
active: [3] 1.95 µM
inactive: [1] | [2] | [4] | [5] | [6] | [8] | [9] | [10] | [11] | [12] | [13] | [14] | [15] | [16] | [18] | [20]
